Test system: not listed separately
Assay: small-molecule binders of probe aInhba, primary screen, biochemical, small-molecule microarray, 635/667 nm fluorescence (AID 1148);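 also: score merges 667nm spot fluorescence with signal-to-noise for antibody binding to printed compounds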
Details: higher = more signal
Work on COCCCNC(=O)[C@]1(Cc2ccccc2N=[N+]=[N-])N=C(c2ccc(OCCCO)cc2)O[C@@H]1c1ccccc1N=[N+]=[N-] yielded a composite z-score of -0.0011.
Compound O=C1OC[C@@H](c2ccccc2)N2CC(/C=C/c3ccccc3)=CC12 (some centres undefined) has a composite z-score of -0.239.
With CC(C)CNC(=O)[C@@]1(c2ccc([N+](=O)[O-])cc2)CC(=O)N(C2CCCCC2)[C@@H]1c1ccc(CO)cc1I the composite z-score was 0.0633.
For COCCOC(=O)N1C(=O)[C@@]2(c3cc(C#Cc4ccc(OC)cc4)ccc31)[C@H](C(=O)N1CCCCCCC1)[C@H]1C(=O)O[C@H](c3ccccc3)[C@H](c3ccccc3)N1[C@@H]2c1ccc(O)cc1, the composite z-score was 0.696.
COCCCNC(=O)[C@]1(Cc2ccccc2CN=[N+]=[N-])N=C(c2ccc(OCCCO)cc2)O[C@@H]1c1ccccc1 showed a composite z-score of -0.0736.
For C=CCC(OC(C)=O)[C@@H]1[C@@H](N(Cc2cc3ccccc3o2)C(=O)Cc2ccc(F)cc2)c2cc(OCCCO)ccc2N1C(=O)c1ccc2ccccc2n1 (some centres undefined), the composite z-score was -0.142.
Compound CCN(CC)c1ccc(N2CC=CC34O[C@@H]5/C=C\CCC(C)OC(=O)C5[C@H]3C(=O)N(CCO)[C@@H]4C2=O)cc1 (some centres undefined) has a composite z-score of -0.0774.
In the case of CCOC(=O)C[C@H]1[C@H](OC(=O)Cc2ccc3c(c2)OCO3)[C@@H](NC(=O)Cc2ccc(OC)cc2)c2cc(OCCCO)ccc2N1C(=O)c1ccccc1, the composite z-score is reported as -0.103.

Biological target: Torsin-1A (Homo sapiens) (UniProt O14656)
Sequence (O14656 whole entry, looked up): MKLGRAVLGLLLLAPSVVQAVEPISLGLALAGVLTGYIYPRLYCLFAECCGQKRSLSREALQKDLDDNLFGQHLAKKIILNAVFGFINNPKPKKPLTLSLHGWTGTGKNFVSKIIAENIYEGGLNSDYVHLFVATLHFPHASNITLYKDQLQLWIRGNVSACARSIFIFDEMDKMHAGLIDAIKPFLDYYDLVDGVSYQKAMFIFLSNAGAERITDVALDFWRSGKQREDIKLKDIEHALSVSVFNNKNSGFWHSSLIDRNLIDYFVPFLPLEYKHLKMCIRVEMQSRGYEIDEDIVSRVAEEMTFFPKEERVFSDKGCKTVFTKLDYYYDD
Assay: torsin A binders from cell lysate, primary screen, small-molecule microarray, wild-type, 635/667 nm (AID 1149)
Details: COS7 hTOR1A-WT lysate, 635 nm fluorescence, higher = more signal
Compound O=C1O[C@@H](c2ccccc2)[C@@H](c2ccccc2)N2[C@@H](c3ccccc3OCCO)[C@]3(C(=O)Nc4ccccc43)[C@@H](C(=O)NC[C@H](O)c3ccccc3)[C@H]12 has a composite z-score of 0.604.
With COCCOC(=O)N1C(=O)[C@@]2(c3cc(C#CC4=CCCCC4)ccc31)[C@H](c1ccccc1OCCO)N1[C@H](c3ccccc3)[C@H](c3ccccc3)OC(=O)[C@H]1[C@@H]2C(=O)N1CCc2cc(OC)c(OC)cc2C1 the composite z-score was -0.148.
Work on Cc1ccc(S[C@]2(C(=O)NC3CC3)CC(=O)N(Cc3ccccc3Cl)[C@@H]2c2ccc(CO)cc2I)cc1 yielded a composite z-score of 0.765.
In the case of CC(C)CN1C(=O)[C@@]2(Cc3ccccc31)c1ccccc1C(=O)N(Cc1ccccc1C(F)(F)F)[C@H]2c1ccc(CO)cc1, the composite z-score is reported as -2.38.
CCCN1C(=O)[C@]2(Cc3ccccc3)N=C(c3ccc(OCCCO)cc3)O[C@@H]2c2ccccc21 showed a composite z-score of 0.317.
C[C@]1(C(=O)NC2CC2)c2ccccc2C(=O)N(Cc2ccc(OC(F)(F)F)cc2)[C@H]1c1ccc(CO)cc1 showed a composite z-score of 0.398.
NC(=O)NCC#Cc1ccc2c(c1)[C@]1(C(=O)N2)[C@H](C(=O)O)[C@H]2C(=O)O[C@H](c3ccccc3)[C@H](c3ccccc3)N2[C@@H]1c1ccccc1OCCO showed a composite z-score of 0.712.
Cc1ccc(S[C@]2(C(=O)NCCN3CCOCC3)CC(=O)N(Cc3ccccc3C(F)(F)F)[C@@H]2c2ccc(CO)cc2I)cc1 showed a composite z-score of 0.174.
Cc1ccc(S[C@]2(C(=O)NCc3ccccc3)CC(=O)N(C(C)C)[C@@H]2c2ccc(CO)cc2I)cc1 showed a composite z-score of -0.0397.
NC(=O)NCC#Cc1ccc2c(c1)[C@]1(C(=O)N2)[C@H](C(=O)Nc2nc3ccccc3s2)[C@H]2C(=O)O[C@H](c3ccccc3)[C@H](c3ccccc3)N2[C@@H]1c1ccc(O)cc1 gave a composite z-score of 0.171.
For O=C1NC(=O)C2C1C=CC(C(O)c1ccc(Br)cc1)N2Nc1ccccn1 (centres undefined), the composite z-score was 0.196.
In the case of [N-]=[N+]=Nc1ccccc1[C@H]1OC(c2ccc(OCCCO)cc2)=N[C@@]1(CCS(=O)(=O)c1ccccc1)C(=O)N1CCCCC1, the composite z-score is reported as 0.456.
Work on CC(C)C(CO)N1C(=O)[C@]2(C)C3C(=O)OCCC/C=C\[C@H]3OC23C=CCN(c2ccc(Cl)cc2)C(=O)[C@@H]13 (some centres undefined) yielded a composite z-score of -1.47.
With C=C[C@@H](C)[C@H](OC(=O)Nc1ccc(SC)cc1)c1ccc(OCCO)cc1 the composite z-score was -0.582.
In the case of [N-]=[N+]=NCc1ccccc1C[C@@]1(C(=O)NCCN2CCOCC2)N=C(c2ccc(OCCCO)cc2)O[C@@H]1c1ccccc1N=[N+]=[N-], the composite z-score is reported as 0.5.
CC(=O)N1Cc2ccccc2C[C@]2(N=C(c3ccc(OCCCO)cc3)O[C@@H]2c2ccccc2)C1=O gave a composite z-score of 0.611.
In the case of O=C1c2ccccc2[C@](Cc2ccccc2I)(C(=O)NCCN2CCOCC2)[C@H](c2ccc(CO)cc2)N1Cc1ccccc1, the composite z-score is reported as 0.0373.
Work on Cc1ccc(S[C@]2(C(=O)NC(C)C)CC(=O)N(Cc3ccccc3C(F)(F)F)[C@@H]2c2ccc(CO)cc2I)cc1 yielded a composite z-score of -0.93.
Compound CCOC(=O)[C@H]1C/C=C/C[C@H](C(=O)OCC)C(=O)O[C@H]2[C@@H](OC)O[C@H](CO)[C@@H](OC(=O)Nc3ccc(OC)cc3)[C@@H]2OC1=O has a composite z-score of 0.494.
Work on C[C@]1(C(=O)NCCN2CCOCC2)c2ccccc2C(=O)N(Cc2ccc(OC(F)(F)F)cc2)[C@H]1c1ccc(CO)cc1 yielded a composite z-score of 0.816.
Compound C=CC[C@]1(C(=O)N(C)C)N=C(c2ccc(OCCCO)cc2)O[C@H]1c1ccccc1N=[N+]=[N-] has a composite z-score of 0.73.
For COc1ccc([Si](C)(C)[C@H]2[C@H](CCO)O[C@@]3(C(=O)N(Cc4cccc(N5CCCCC5=O)c4)c4ccccc43)[C@@H]2C)cc1, the composite z-score was -0.0387.
C=CC[C@H](OC(=O)Nc1ccc(OC)cc1)c1ccc(O)c2ccccc12 showed a composite z-score of 0.51.
CC(C)N1CC=CC23O[C@@H]4C=CCOC(=O)[C@@H]4[C@H]2C(=O)N(C(C)CO)[C@@H]3C1=O (some centres undefined) gave a composite z-score of -1.33.
With COCCOC(=O)N1C(=O)[C@@]2(c3cc(C#CCNC(N)=O)ccc31)[C@H](C(=O)N1CCCCCCC1)[C@H]1C(=O)O[C@H](c3ccccc3)[C@H](c3ccccc3)N1[C@@H]2c1ccc(O)cc1 the composite z-score was 0.266.
Compound COc1ccc(C(O)C2C=CC3C(=O)N(c4ccccc4)C(=O)C3N2Nc2ccccc2)cc1OCc1ccccc1 (centres undefined) has a composite z-score of 0.867.
Compound C=CC[C@@H](OC(=O)Nc1ccc(OC)cc1)c1ccc(OCCO)cc1 has a composite z-score of -3.71.
With O=C1O[C@@H](c2ccccc2)[C@@H](c2ccccc2)N2[C@@H](c3ccc(O)cc3)[C@]3(C(=O)Nc4ccccc43)[C@@H](C(=O)Nc3nc4ccccc4s3)[C@H]12 the composite z-score was 0.0151.
For COCCCNC(=O)[C@]1(Cc2ccccc2N=[N+]=[N-])N=C(c2ccc(OCCCO)cc2)O[C@@H]1c1ccccc1N=[N+]=[N-], the composite z-score was 0.238.
Compound O=C1OC[C@@H](c2ccccc2)N2CC(/C=C/c3ccccc3)=CC12 (some centres undefined) has a composite z-score of -0.872.
Work on CC(C)CNC(=O)[C@@]1(c2ccc([N+](=O)[O-])cc2)CC(=O)N(C2CCCCC2)[C@@H]1c1ccc(CO)cc1I yielded a composite z-score of -0.149.
Work on COCCOC(=O)N1C(=O)[C@@]2(c3cc(C#Cc4ccc(OC)cc4)ccc31)[C@H](C(=O)N1CCCCCCC1)[C@H]1C(=O)O[C@H](c3ccccc3)[C@H](c3ccccc3)N1[C@@H]2c1ccc(O)cc1 yielded a composite z-score of 0.536.
Compound COCCCNC(=O)[C@]1(Cc2ccccc2CN=[N+]=[N-])N=C(c2ccc(OCCCO)cc2)O[C@@H]1c1ccccc1 has a composite z-score of 0.214.
C=CCC(OC(C)=O)[C@@H]1[C@@H](N(Cc2cc3ccccc3o2)C(=O)Cc2ccc(F)cc2)c2cc(OCCCO)ccc2N1C(=O)c1ccc2ccccc2n1 (some centres undefined) gave a composite z-score of -0.398.
In the case of CCN(CC)c1ccc(N2CC=CC34O[C@@H]5/C=C\CCC(C)OC(=O)C5[C@H]3C(=O)N(CCO)[C@@H]4C2=O)cc1 (some centres undefined), the composite z-score is reported as -1.12.
In the case of CCOC(=O)C[C@H]1[C@H](OC(=O)Cc2ccc3c(c2)OCO3)[C@@H](NC(=O)Cc2ccc(OC)cc2)c2cc(OCCCO)ccc2N1C(=O)c1ccccc1, the composite z-score is reported as -0.334.
